KCNQ2 pot: potentiators of rat KCNQ2 potassium channel; Potassium voltage-gated channel subfamily KQT member 2 (Rattus norvegicus), O88943; CHO-K1 KCNQ2, FluxOR thallium flux fluorescence; hits give high values; B-score at 10 µM; actives 0.54% (n = 310,000); AID 2239, 2010;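 active means fluorescence ratio B-score at least 3 SD of library B-scores, with initial fluorescence B-score within 3 of them, cut at about 5.3 in these data; same plate scores as AID 2156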;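 further: B-score of peak minus minimum over baseline fluorescence ratio after K+ and Tl+ stimulus; positive B-score means potentiation of KCNQ2 with more thallium influx and brighter signal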
Target sequence (O88943 whole entry, looked up): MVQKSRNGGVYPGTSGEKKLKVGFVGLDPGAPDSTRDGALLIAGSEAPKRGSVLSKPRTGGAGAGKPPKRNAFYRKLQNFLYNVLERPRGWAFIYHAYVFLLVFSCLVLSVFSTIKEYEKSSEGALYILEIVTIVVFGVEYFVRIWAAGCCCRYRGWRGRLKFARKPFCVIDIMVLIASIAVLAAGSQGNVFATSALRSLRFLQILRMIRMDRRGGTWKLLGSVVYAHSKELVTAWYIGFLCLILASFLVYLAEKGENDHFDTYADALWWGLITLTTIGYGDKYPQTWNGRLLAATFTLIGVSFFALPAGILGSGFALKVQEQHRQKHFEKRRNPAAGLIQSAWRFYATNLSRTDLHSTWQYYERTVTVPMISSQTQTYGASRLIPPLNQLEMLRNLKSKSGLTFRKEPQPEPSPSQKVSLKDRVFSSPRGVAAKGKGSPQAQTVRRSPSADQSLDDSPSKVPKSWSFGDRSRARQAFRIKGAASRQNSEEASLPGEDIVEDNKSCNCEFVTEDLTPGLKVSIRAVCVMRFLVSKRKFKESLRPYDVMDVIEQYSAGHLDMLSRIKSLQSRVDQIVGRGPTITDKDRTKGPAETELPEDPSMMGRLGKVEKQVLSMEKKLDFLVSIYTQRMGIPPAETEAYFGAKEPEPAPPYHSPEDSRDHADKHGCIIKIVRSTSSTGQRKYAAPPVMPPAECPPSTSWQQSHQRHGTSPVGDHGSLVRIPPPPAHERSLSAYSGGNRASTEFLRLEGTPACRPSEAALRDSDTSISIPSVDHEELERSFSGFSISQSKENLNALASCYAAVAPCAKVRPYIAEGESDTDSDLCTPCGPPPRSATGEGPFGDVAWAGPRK
KCNQ2 inh: rat KCNQ2 potassium channel inhibitors, primary screen, cell-based, CHO-K1, FluxOR thallium flux, B-score | Potassium voltage-gated channel subfamily KQT member 2 (Rattus norvegicus), O88943 | B-score at 10 µM | actives 1.1% (n = 310,000) | 20 min; hits give low values;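 active means fluorescence ratio B-score at most minus 3 library SDs, with starting brightness B-score within 2 library SDs, cut at about -5.5 in these data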
Kir21 confirm: mouse Kir2.1 channel blockers, retest, confirmation, cell-based, FluxOR thallium flux, duplicate; shares compounds with KCNQ2 pot; Kir2.1-expressing cells, FluxOR thallium flux fluorescence; hits give low values; Tl flux remaining, % of negative control (hits give low values), % at 10 µM; actives 41% (n = 2,300); AID 2032, 2009;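 active means Primary-screen hit whose thallium flux fell at least 3 control SD below untreated wells in both duplicates, with normal baseline fluorescence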
HEK293 ctr: alters thallium flux in parental HEK293 cells, Kir2.1 counter-screen | actives 19% (n = 2,300) | shares compounds with KCNQ2 pot | FluxOR thallium flux fluorescence; 0% = unstimulated blank wells | FluxOR signal as % of negative control (100 = no effect), % at 10 µM;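 active means dye signal at least 3 control SD above or below untreated wells in both duplicates, raw fluorescence within 3, either direction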;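 further: percent is based on the flux ratio of peak minus minimum fluorescence over baseline F0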
CHO-K1 ctr: nonspecific thallium flux increase in parental CHO-K1, confirmation, counter-screen for KCNQ2 potentiator project, cell-based, FluxOR thallium flux, duplicate | shares compounds with KCNQ2 pot | parental CHO-K1 cells, FluxOR thallium flux fluorescence; zero = vehicle mean+3SD, 100% = vehicle-minus-blank window | activity increase over 3SD of controls, % at 10 µM | actives 43% (n = 1,200) | AID 2282, 2010;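 active means signal rise of at least 3 SD above the untreated control mean, in both duplicate wells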;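 further: counter screen of KCNQ2 potentiator hits so any rise reflects channel-independent effects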
KCNQ1 sel pot: human KCNQ1 channel potentiation off-target, confirmation, selectivity assay for KCNQ2 potentiator project, cell-based, CHO, FluxOR thallium flux; shares compounds with KCNQ2 pot; CHO KCNQ1 stable, FluxOR thallium flux fluorescence; beyond 3SD, as % of vehicle-control signal; activation over 3SD threshold, % at 10 µM; actives 28% (n = 1,200); AID 2283, 2010;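 active means fluorescence ratio rise of at least 3 SD of vehicle wells above their mean, in both replicate wells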
KCNQ2 pot conf: rat KCNQ2 channel potentiators, confirmation, cell-based, CHO, FluxOR thallium flux, duplicate | shares compounds with KCNQ2 pot | CHO-KCNQ2 cells, FluxOR thallium flux fluorescence | potentiation, less the hit threshold, % at 10 µM | actives 68% (n = 1,200) | AID 2287, 2010;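 active means fluorescence ratio rising 3 SD or more over the vehicle control mean in both replicates, plus primary screen hit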;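 further: peak minus minimum thallium fluorescence divided by baseline after K/Tl stimulus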
Kir2-1 sel: mouse Kir2.1 channel activation off-target, confirmation, selectivity assay for KCNQ2 potentiator project, cell-based, HEK293, FluxOR thallium flux | HEK293 Kir2.1, FluxOR thallium flux fluorescence | activity over 3SD threshold, % at 10 µM | shares compounds with KCNQ2 pot | actives 2% (n = 1,200);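 active means fluorescence ratio rise of at least 3 SD above the vehicle-control mean, seen in both replicates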
KCNQ2 W236L MoA: potentiators of retigabine-insensitive KCNQ2 W236L, mechanism study for KCNQ2 potentiator project, cell-based, rat KCNQ2 W236L, CHO, automated patch clamp | shares compounds with KCNQ2 pot | automated patch clamp current | current increase over 3SD of negative controls (%), hits give high values, % at 25 µM | actives 10% (n = 940);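 active means current increase at least 3 SD of the untreated controls above them in both duplicate recordings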
A number is an active result; 0 = inactive; - = no result given. Rows were chosen to be rich in hits. Some 1.6% of all compounds tested hit in one or more screens of this group.

SMILES	KCNQ2 pot	KCNQ2 inh	Kir21 confirm	HEK293 ctr	others
CCOC(=O)c1ccccc1NC(=S)N1CCN(C(=O)c2ccco2)CC1	0	0	-	-
CCOC(=O)c1sc(NC(=O)C2CC(=O)N(c3ccc(OCC)cc3)C2)nc1C (configuration not stated)	0	0	-	-
CN(C)CCCN1c2ccccc2CCc2ccc(Cl)cc21	-	0	41%	0
O=C(Cc1ccc(F)cc1)Nc1cccc(-c2cn3c(n2)SCC3)c1	10	0	0	0	CHO-K1 ctr=0;KCNQ1 sel pot=0;KCNQ2 pot conf=0;Kir2-1 sel=0
O=C(NN1CC(C(=O)OCc2ccc(Br)cc2)CC1=O)c1ccccc1 (configuration not stated)	9.7	0	0	0	CHO-K1 ctr=13;KCNQ1 sel pot=0;KCNQ2 pot conf=55;Kir2-1 sel=0;KCNQ2 W236L MoA=3.6%
O=C(Nc1ccccc1O)c1cccc(S(=O)(=O)Nc2ccccc2O)c1	0	0	-	-
COc1cccc(-c2cc(C(=O)NCCCn3ccnc3)c3ccccc3n2)c1	-	0	-	-
N#Cc1c(C(F)(F)F)cc(-c2ccc(Cl)cc2)[nH]c1=O	6.47	0	0	0	CHO-K1 ctr=0.0;KCNQ1 sel pot=0;KCNQ2 pot conf=10.8;Kir2-1 sel=0;KCNQ2 W236L MoA=0
Cc1ccc(N2C(=O)N(CC(=O)Nc3ccc([N+](=O)[O-])cc3)C(=O)C2C)cc1 (configuration not stated)	-	0	-	-
CCC1Sc2ccc(S(=O)(=O)CCC(=O)Nc3cc(C)ccn3)cc2NC1=O (configuration not stated)	0	0	-	-
Cc1cc(C)nc(NCCCc2ccccc2)n1	-	0	-	-
COC(=O)CN1C(=O)COc2ccc(S(=O)(=O)NCc3ccccc3)cc21	-	0	-	-
Nc1ccccc1C(=O)NCc1ccc(Cl)cc1	0	0	-	-
O=C(CCc1ccccc1)Nc1ccc(NC(=O)c2ccco2)cc1	0	0	-	-
OCCN1CCN(C2CCC(c3ccc(F)cc3)c3ccc(F)cc32)CC1 (configuration not stated)	-	0	-	-
CCOc1ccccc1NC(=O)CN(c1ccc(OC)cc1)S(=O)(=O)c1c(C)[nH]c(=O)[nH]c1=O	0	0	-	-
CCOC(=O)CSc1nc2c(c(-c3ccc(C)o3)c1C#N)CCCC2	7.21	0	0	0	CHO-K1 ctr=112.7;KCNQ1 sel pot=0;KCNQ2 pot conf=6.3;Kir2-1 sel=0;KCNQ2 W236L MoA=0
Cc1ccc(C(C)NC(=S)NCc2ccc(F)cc2)cc1C (configuration not stated)	8.1	0	68%	0	CHO-K1 ctr=0.0;KCNQ1 sel pot=45;KCNQ2 pot conf=33;Kir2-1 sel=0;KCNQ2 W236L MoA=0
CC(C)CCn1c2ccccc2c2cc(CC(N)=O)ccc21	0	0	0	0
Cc1ccc(C(C)NC(=O)C23CC4CC(CC(C4)C2)C3)cc1 (configuration not stated)	6	0	0	0	CHO-K1 ctr=0;KCNQ1 sel pot=65;KCNQ2 pot conf=6.5;Kir2-1 sel=0;KCNQ2 W236L MoA=0
COCCC(=O)N1CCC(C(=O)Nc2ccc(Oc3ccccc3)nc2)CC1	-	0	-	-
Cc1ccc2c(c1)C(C)CC(C)(C)N2C(=O)CN1CCN(C)CC1 (configuration not stated)	0	0	-	-

Assay outcomes from PubChem.
